# In PubChem BioAssay AID624300 (Southern Research Specialized Biocontainment Screening …, 2012):
# The whole screen tested about 2,400 compounds, of which about 360 (15%) were called active.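 How the source made its calls: active means viability falls under 70% at one or more tested concentrations, taken as toxicity; inactive means viability stays over 70% at every dose.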 The list is a sample of the results. Measured potencies and affinities stand elsewhere.
# Assay: viability loss in HeLa cells – cytotoxicity control for MgcRacGAP inhibitor project, dose response (AID 624300)
# Conditions: CellTiter-Glo luminescence, 24 h; series mostly up to 100 µM
row,Structure (SMILES),outcome
1,c1ccc(CNC23CC4CC(CC(C4)C2)C3)nc1,inactive
2,COc1ccc(S(=O)(=O)N2CCC(N3CCN(Cc4ccccc4)CC3)CC2)cc1,inactive
3,O=C(CSc1cn[nH]n1)Nc1cccc(C(=O)O)c1,inactive
4,CN(CCOc1ccc(Cl)c(Cl)c1)Cc1ccccc1,inactive
5,Cc1cc(C)c(OCCCCN(C)Cc2ccccc2)c(C)c1,inactive
6,Cc1ccc(OCCCCNC(C)(C)C)c([N+](=O)[O-])c1,inactive
7,Cc1ccc(-n2[nH]c(=O)c3cccnc32)cc1,inactive
8,Nc1ccc(N2CCN(C(=O)c3cccs3)CC2)cc1,inactive
9,COc1cc(/C=C/C(=O)OCC(=O)NCCCc2ccccc2)ccc1O,inactive
10,COc1cc(/C=N/Nc2nc3ccccc3s2)ccc1O,inactive
11,CC(=O)Nc1n[nH]c(=S)s1,inactive
12,O=C(N/N=C/c1sc2ccccc2c1O)c1cccc2ccccc12,inactive
13,O=C(CNC(=O)c1ccc2c(c1)OCCO2)N/N=C/c1ccc(O)cc1O,inactive
14,CN(C)/C=C1/C=C(c2ccccc2)OC1=O,inactive
15,COc1cc(/C=N/N=C2/NC(=O)C(c3ccccc3)S2)ccc1O (stereo unspecified),inactive
16,O=C(CN1CCCCCC1)NN(Cc1ccccc1)c1ccccc1,inactive
17,S=C(NCCCN1CCOCC1)Nc1ccc(Nc2ccccc2)cc1,inactive
18,COc1ccccc1CNc1ncc(-c2ccccc2)n1C,inactive
19,COc1cc(CNc2ncc(-c3ccc(Br)cc3)n2C)cc(OC)c1O,inactive
20,Clc1ccccc1CNCc1ccc2c(c1)OCO2,inactive
21,Cn1c(-c2ccccc2)cnc1NCc1ccc(-c2ccccc2)cc1,inactive
22,Cc1ccc(CNc2ncc(-c3ccccc3)n2C)o1,inactive
23,COc1ccc(CNc2ncc(-c3ccc(Br)cc3)n2C)cc1OC,inactive
24,O=C1c2ccccc2C(=O)N1/N=C/c1ccc(O)c(O)c1,inactive
25,COc1ccc(C(=O)CCC(=O)Nc2cc(Cl)c(O)c(Cl)c2)cc1,inactive
26,N#CC1=C(N)NC(=S)C(C(N)=O)C1c1ccc([N+](=O)[O-])cc1 (stereo unspecified),inactive

row,Structure (SMILES),outcome
1,Cc1ccc(COC(=O)Cc2coc3cc(O)ccc23)cc1,inactive
2,CCS(=O)(=O)c1cc([N+](=O)[O-])c(Sc2ccccc2N)s1,inactive
3,CCOc1cc(/C=N/NC(=O)NN(C)c2ncc(C(F)(F)F)cc2Cl)ccc1O,inactive
4,O=C(Cc1ccc(Cl)cc1)N/N=C/c1ccc(O)c(O)c1,inactive
5,O=c1c(O)c(-c2ccc(O)c(O)c2)oc2cc(O)ccc12,inactive
6,COC(=O)c1[nH]c2ccc(Cl)cc2c1NC(=O)Oc1ccccc1,inactive
7,Cc1cc(-c2n[nH]c(=S)n2/N=C/c2cccc(O)c2)n[nH]1,inactive
8,COc1ccc(NC2CCCN(C(=O)c3cccc(N4CCNC4=O)c3)C2)cc1 (stereo unspecified),inactive
9,COc1cccc(Oc2cn[nH]c2-c2ccc(O)cc2O)c1,inactive
10,COc1ccc(Oc2c(-c3ccc(O)cc3O)n[nH]c2C)cc1,inactive
11,CC1=NN(C(N)=S)C(=O)C1N=Nc1ccc(O)cc1 (stereo unspecified),inactive
12,O=C(O)c1ccc2c(c1)[C@@H]1C=CC[C@@H]1[C@H](c1ccccn1)N2,inactive
13,CCN(CC)c1ccc(NC(=O)CNCc2ccccc2Cl)c(C)c1,inactive
14,COc1ccc(CNc2ncc(-c3ccc(F)cc3)n2C)cc1OC,inactive
15,COc1ccc(CNc2ncc(-c3ccccc3)n2C)c(OC)c1OC,inactive
16,CCN1C(=O)c2ccc(C(=O)Nc3ccc(O)cc3C)cc2C1=O,inactive
17,CCn1nc(CC(C)C)cc1C(=O)N1CCCC(Nc2ccc(OC)cc2)C1 (stereo unspecified),inactive
18,CC(C)NCC(=O)Nc1c2c(nc3ccccc13)CCC2,inactive
19,CN1CCc2c1nc1ccccc1c2NC(=O)CN1CCCC1,inactive
20,Cc1sc2c3ccsc3ccc2[n+]1C,inactive
21,CC(C)(C)N(Cc1ccc2c(c1)OCO2)C(=O)/C=C\S(=O)c1ccccc1 (stereo unspecified),inactive
22,COc1ccc(C2NC(=O)C(C#N)=C(S)N2c2cccc(C)c2)cc1OC (stereo unspecified),inactive
23,CN(C)CCO/N=C(\c1ccc(Br)cc1)c1cccnc1,inactive
24,COC(=O)c1ccc(NCc2c(O)ccc(O)c2Br)cc1Cl,inactive
25,COC(=O)c1ccc(C(=O)OCCCc2nc3ccc(N)cc3[nH]2)cc1,inactive
26,CCOC(=O)c1[nH]c2ccccc2c1NC(=S)Nc1cccc(C)c1C,inactive

row,Structure (SMILES),outcome
1,Cc1ccc(-c2n[nH]c(=S)n2/N=C/c2ccc(C(=O)O)cc2)cc1,inactive
2,COc1ccc2cc(OCC(=O)NNC(=O)Nc3ccc(F)cc3)ccc2c1,inactive
3,Oc1ccc(CCc2ccccn2)cc1,inactive
4,CC(=O)NC(Cc1ccccc1)C(=O)Oc1ccc2ccccc2c1 (stereo unspecified),inactive
5,CN1C(=O)/C(=C/C=C2/CCCN2C)N(C)C1=S,inactive
6,Oc1ccc(Nc2ncnc3ccccc23)cc1,inactive
7,Cc1nc(Nc2ccc(O)cc2)c2c3c(sc2n1)CCCC3,inactive
8,Cc1cccc(Nc2c(-c3ccc(O)cc3)nc3ncccn23)c1,inactive
9,COc1ccc(/C=N/N2CCN(C)CC2)cc1O,inactive
10,O=c1nc2s/c(=C\c3ccc(-c4ccccc4[N+](=O)[O-])o3)c(=O)n2nc1-c1ccccc1,inactive
11,CC1=NOC(=O)/C1=C\c1ccc(-c2ccc(Cl)c(C(=O)O)c2)o1,inactive
12,C=CCn1c(SCC(=O)Nc2ccc(N(C)C)cc2)nnc1-c1cccc(C)c1,inactive
13,COc1ccc(NC2CCCN(C(=O)CCC3=NNC(=O)CC3)C2)cc1 (stereo unspecified),inactive
14,COc1ccc(N2CCN(S(=O)(=O)c3c(C)nc4scc(C)n4c3=O)CC2)cc1,inactive
15,N/N=C(\Cc1cscn1)c1ccc(O)cc1O,inactive
16,O=C(CN1CCN(c2ccc(O)cc2)CC1)Nc1ccc2c(c1)OCCCO2,inactive
17,Nc1nc2c(s1)CCc1ccccc1-2,inactive
18,COc1ccc2c(C)cc3n[nH]c(=S)n3c2c1,inactive
19,NNc1ccc([N+](=O)[O-])c2[nH][nH]c(=O)c12,inactive
20,COc1ccc(-c2cnnc(N/N=C/c3ccc(O)c(O)c3)n2)cc1,inactive
21,CN(C)c1ccc(/C=N\Nc2ccccn2)cc1,inactive
22,COc1cc(/C=N/Nc2cc(C)nc(NS(=O)(=O)c3ccccc3)n2)ccc1O,inactive
23,Cc1nc2ccccc2nc1N/N=C/c1ccc(O)cc1,inactive
24,CCN(CC)c1ccc(/C=N/Nc2nc(C)cc(C)n2)c(O)c1,inactive
25,Oc1ccc(C=NNc2nc3ccccc3s2)c(O)c1,inactive
26,COc1ccc(NCc2ccsc2)cc1,inactive

row,Structure (SMILES),outcome
1,COc1ccc(NC2CCCN(C(=O)CN3CCOC3=O)C2)cc1 (stereo unspecified),inactive
2,CC1(C)CC(=O)C(C=Nc2ccc(N)cc2)=C(O)C1,inactive
3,COc1cc(/C=C/C(=O)OCC(=O)N2CC3(C)CC2CC(C)(C)C3)ccc1O (stereo unspecified),inactive
4,Cn1c(=O)[nH]c(=O)c2c1[nH]c(=S)n2CCCc1ccccc1,inactive
5,Cn1c(=O)c2[nH]c(=S)n(Cc3ccccc3)c2n(C)c1=O,inactive
6,CN(C)c1ccc(NC(=S)NCC2CCCO2)cc1 (stereo unspecified),inactive
7,Cc1sc2ccc3sccc3c2[n+]1C,inactive
8,Cc1cc(N(C)C)ccc1N=Nc1ccc(N)cc1,inactive
9,O=C(CN1CCN(c2ncccn2)CC1)N1CCCC1,inactive
10,Cc1nc2ccc(C(=O)Nc3ccc(N(C)C)cc3)cc2s1,inactive
11,CCn1c(SCC(=O)Nc2ccc(N(C)C)cc2)nnc1-c1cccc(C)c1,inactive
12,CC(C)c1nc(SCC(=O)Nc2ccc(N(C)C)cc2)c2ccccc2n1,inactive
13,Cc1ccccc1SCC(=O)OCC(=O)Nc1ccc(N(C)C)cc1,inactive
14,COc1cc(/C=N/NC(=O)CNc2n[nH]c(=O)[nH]c2=O)ccc1O,inactive
15,CSc1ccc(CN2CCC(N3CC(C)OC(C)C3)CC2)cc1 (stereo unspecified),inactive
16,C=CCn1c(SCC(=O)c2ccc(O)c(O)c2)nnc1-c1cccc(OC)c1,inactive
17,CCn1c(CSc2nc3ccccc3s2)nnc1SCC(=O)c1ccc(O)c(O)c1,inactive
18,CN(C)c1ccc(NS(=O)(=O)c2ccc(Cl)cc2)cc1,inactive
19,CS(=O)(=O)N1CCN(C2C3CC4CC(C3)CC2C4)CC1 (stereo unspecified),inactive
20,COc1cc(/C=N/NC(=O)c2ccc(-n3cccc3)cc2)ccc1O,inactive
21,O=C(N/N=C/c1ccc(O)cc1)c1cccc(C(F)(F)F)c1,inactive
22,Fc1ccc(CN2CCN(C(c3ccccc3)c3ccccc3)CC2)cc1,inactive
23,COc1cc(/C=N\NC(=O)c2ccc(Cn3nc([N+](=O)[O-])c(Cl)c3C)o2)ccc1O,inactive
24,O=C(O)c1cc(N2C(=O)C=CC2=O)cc(N2C(=O)C=CC2=O)c1,inactive
25,Oc1ccc2c(ccc3[nH]cnc32)c1,inactive
26,Nc1ccc2[nH]c(=S)[nH]c2c1,inactive

row,Structure (SMILES),outcome
1,Cc1ccc(Nc2n[nH]c(=S)s2)cc1,inactive
2,COc1ccc(N2CCN(c3ccc(C(N)=O)cc3[N+](=O)[O-])CC2)cc1,inactive
3,Cc1sc2ncnc(N(C)CCc3ccccn3)c2c1C,inactive
4,CCOC(=O)c1c(C)[nH]sc1=S,inactive
5,CCN(CC)c1ccc(NC(=O)C2CCCC2)cc1,inactive
6,CCN(CC)c1ccc(/C=N/O)cc1,inactive
7,CCN(CC)c1ccc(NC(=O)Nc2ccccc2)cc1,inactive
8,CCN(CC)c1ccc(NC(=O)CSC(=O)c2ccccc2)cc1,inactive
9,CCN(CC)c1ccc(/C=N/N2CCOCC2)c(O)c1,inactive
10,CN(C)c1ccc(/C=N/N2CCN(Cc3ccccc3Cl)CC2)cc1,inactive
11,CCOc1cc(/C=C2\SC(=O)N=C2N)ccc1O,inactive
12,C=CCN(CC=C)C(=O)C1CCN(Cc2ccc(OCc3ccccc3)cc2)CC1,inactive
13,COc1ccc(N2CCN(C(=O)NC3CCCCC3)CC2)cc1,inactive
14,CC1=CC(C)(C)N(C(=O)CNC2CCCC2)c2cc(C)ccc21,inactive
15,COc1cc(/C=N\NC(=O)c2c(C)nc3cc(C)ccn23)ccc1O,inactive
16,O=C1C(Cl)=C(NCCc2ccccc2)C(=O)c2ccccc21,inactive
17,COc1ccc(O/C(=N\S(=O)(=O)c2ccccc2)c2ccccc2)cc1,inactive
18,COc1ccc(C=C2C(=O)c3ccccc3C2=O)cc1O,inactive
19,O=S1(=O)N=C(Nc2ccc(O)cc2)c2ccccc21,inactive
20,COc1ccc(Nc2ccc3ccccc3c2)cc1,inactive
21,CN(C)c1ccc(NC(=O)CN2C(=O)c3ccccc3C2=O)cc1,inactive
22,O=C(NN=Cc1ccc(O)cc1O)c1ccccc1NS(=O)(=O)c1cccs1,inactive
